Source: PubChem BioAssay (several laboratories)
Mcl1-Noxa inh – Mcl-1/Noxa interaction inhibition | Q07820 | TR-FRET Mcl-1/Noxa peptide binding, 2 h | inhibition, % at 21.7 µM | 220,000 compounds, 1.5% hits | AID 1022;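 active = compounds that cut the protein-peptide binding signal by more than 50% relative to plate controls in a single-dose test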;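 note: His-tagged Mcl-1 with rhodamine Noxa BH3 peptide and terbium anti-His antibody; 0% = Mcl-1 plus Noxa peptide wells and 100% = peptide-only wells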
Pf gametocyte – P. falciparum stage V gametocyte viability inhibition; P. falciparum stage V gametocytes, ATP luminescence, 24 h; inhibition, % at 10.9 µM; 150,000 compounds, 0.065% hits;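 active = inhibition above the mean plus 3 SD of compounds within the control limits, set per campaign, cut at about 38% in these data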;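 note: 0% = DMSO wells and 100% = medium only without gametocytes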
14-3-3 Bad PPI – disrupts binding of bovine 14-3-3 zeta to phospho-Bad peptide; P63103; TR-FRET 14-3-3zeta/Dy647-pBad peptide displacement, 1 h; inhibition, % at 21.7 µM; 220,000 compounds, 0.71% hits; AID 781;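 active = inhibition above about 70%, limit read from the data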;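 note: 0% = full 14-3-3 plus peptide FRET controls and 100% = background without 14-3-3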
Mcl-1 Bim block – human Bim-Mcl-1 interaction inhibition; Q07820; Bead-based flow cytometry, Bim peptide-Mcl-1 binding; inhibition, % at 10 µM; 190,000 compounds, 0.1% hits; in the data active = inhibition above about 40%;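 note: 0% = no compound tracer wells and 100% = peptide blocker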
Mcl1-Bid inh – Mcl-1/Bid interaction inhibition; Q07820; TR-FRET Mcl-1/Bid-Dy647 peptide binding, 1536-well; inhibition, % at 21.7 µM; 220,000 compounds, 0.97% hits;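 active = compounds that cut the binding signal by more than half at the single screening dose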;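 note: His-tagged Mcl-1 with europium anti-His antibody binding Bid BH3 peptide; 0% = Mcl-1 plus peptide wells and 100% = peptide-only wells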
eIF4E-4G inh – blocks eIF4E binding to eIF4G; P63073+Q04637; TR-FRET eIF4E-eIF4GI(517-606) binding, 2 h; inhibition, % at 21.7 µM; 220,000 compounds, 0.37% hits;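 active = inhibition above about 30%, limit read from the data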;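 note: 0% = full FRET control wells and 100% = background wells lacking eIF4GI fragment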
Target sequence (P63073 whole entry, looked up, the tested form may be a part): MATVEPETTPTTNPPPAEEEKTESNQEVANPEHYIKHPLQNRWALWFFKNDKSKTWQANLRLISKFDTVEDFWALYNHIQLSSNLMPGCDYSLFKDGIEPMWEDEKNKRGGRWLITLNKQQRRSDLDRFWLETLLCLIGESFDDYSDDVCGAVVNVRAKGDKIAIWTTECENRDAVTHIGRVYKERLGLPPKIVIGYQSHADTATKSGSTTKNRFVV
Target sequence (Q04637 whole entry, looked up, the tested form may be a part): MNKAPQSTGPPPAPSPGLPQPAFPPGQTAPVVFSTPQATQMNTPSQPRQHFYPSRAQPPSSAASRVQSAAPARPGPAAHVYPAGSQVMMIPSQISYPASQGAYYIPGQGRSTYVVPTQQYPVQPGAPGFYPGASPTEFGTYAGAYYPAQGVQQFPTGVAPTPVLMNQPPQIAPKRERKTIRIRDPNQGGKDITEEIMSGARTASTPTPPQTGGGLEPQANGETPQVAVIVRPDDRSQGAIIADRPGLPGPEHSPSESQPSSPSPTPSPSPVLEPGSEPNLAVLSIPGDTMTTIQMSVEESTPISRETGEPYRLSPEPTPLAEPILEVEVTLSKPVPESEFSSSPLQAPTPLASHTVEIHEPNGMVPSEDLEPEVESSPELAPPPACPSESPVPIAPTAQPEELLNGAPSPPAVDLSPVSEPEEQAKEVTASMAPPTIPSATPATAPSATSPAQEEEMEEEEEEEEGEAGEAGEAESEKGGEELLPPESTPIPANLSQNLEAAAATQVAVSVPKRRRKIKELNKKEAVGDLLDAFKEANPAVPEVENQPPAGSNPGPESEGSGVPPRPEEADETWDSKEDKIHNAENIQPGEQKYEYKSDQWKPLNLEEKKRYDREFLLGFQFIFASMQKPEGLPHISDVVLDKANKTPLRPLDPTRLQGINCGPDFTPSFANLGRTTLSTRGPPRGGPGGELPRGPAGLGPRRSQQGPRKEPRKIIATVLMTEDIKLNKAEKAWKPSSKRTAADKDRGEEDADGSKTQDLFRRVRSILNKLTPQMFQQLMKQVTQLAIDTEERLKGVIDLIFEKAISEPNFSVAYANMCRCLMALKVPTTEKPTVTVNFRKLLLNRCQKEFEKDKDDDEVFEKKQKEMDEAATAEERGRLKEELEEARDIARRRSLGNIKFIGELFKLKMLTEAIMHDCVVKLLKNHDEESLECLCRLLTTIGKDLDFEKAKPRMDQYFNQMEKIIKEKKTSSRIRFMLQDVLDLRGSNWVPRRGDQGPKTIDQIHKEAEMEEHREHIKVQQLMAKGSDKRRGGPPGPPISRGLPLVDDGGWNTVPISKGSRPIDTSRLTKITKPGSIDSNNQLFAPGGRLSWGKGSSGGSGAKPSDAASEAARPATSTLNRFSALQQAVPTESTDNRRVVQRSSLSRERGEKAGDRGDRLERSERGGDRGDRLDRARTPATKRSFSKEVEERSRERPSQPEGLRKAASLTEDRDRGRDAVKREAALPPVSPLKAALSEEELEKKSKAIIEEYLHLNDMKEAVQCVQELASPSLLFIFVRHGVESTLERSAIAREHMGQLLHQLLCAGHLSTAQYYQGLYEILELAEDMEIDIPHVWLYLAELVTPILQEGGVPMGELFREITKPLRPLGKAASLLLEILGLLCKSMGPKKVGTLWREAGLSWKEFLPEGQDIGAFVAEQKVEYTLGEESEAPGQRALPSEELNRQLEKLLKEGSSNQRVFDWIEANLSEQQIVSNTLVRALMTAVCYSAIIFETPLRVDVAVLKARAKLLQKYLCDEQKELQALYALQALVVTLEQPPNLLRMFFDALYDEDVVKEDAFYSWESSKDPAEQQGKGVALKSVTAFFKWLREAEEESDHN
* hit, by the source's call; . = not tested or not shown; [ ] = dose if it differs, or a comment. Compounds with a hit are over-represented: about 2.7% of the library has one in this group of screens.

SMILES	Mcl1-Noxa inh	Pf gametocyte	14-3-3 Bad PPI	Mcl-1 Bim block	Mcl1-Bid inh	eIF4E-4G inh
CS(=O)(=O)N1CCN(c2ccccc2[N+](=O)[O-])CC1	-6	.	-3	0	-14	2
NC(=O)CC(NC(=O)c1ccccc1)c1ccc(NCCc2cccc(F)c2)c([N+](=O)[O-])c1 (configuration not stated)	-3	17	3	.	-40	96*
CCN1C(=O)c2cccc3c(S(=O)(=O)Nc4ccccc4OC)ccc1c23	21	10	-8	-5	75*	8
O=C(NC1CC1)c1ccc2c(c1)C1C3CCC(C3)C1C(c1ccccc1)N2 (configuration not stated)	0	-1	-4	-22	-12	10
c1ccc(Oc2cccc(OCCn3cncn3)c2)cc1	32	.	65	-1	59*	-10
C=CCn1c(=NC(=O)c2ccco2)sc2cc(C(=O)OCC)ccc21	24	6	43	-3	51*	9
O=C(CSc1ccc2nnc(-c3cccc(F)c3)n2n1)N1CCCc2ccccc21	-10	.	22	9	-27	3
COC(=O)[C@H](C)NC(=O)NC1CCN(Cc2ccccc2)CC1	5	8	-3	1	-10	4
O=C(/C=C/Nc1ccc([N+](=O)[O-])cc1)c1ccc(Br)cc1	53*	1	25	0	15	-4
COc1cc(C2Nc3cccc4cccc(c34)N2)ccc1OC(C)=O	69*	.	-5	12	-1	-12
c1ccc(-c2cnnc(SCc3cn4cccnc4n3)n2)cc1	-12	.	78*	1	-15	6
O=C(NCc1ccco1)c1ccc(-c2cccc(Cl)c2)o1	0	-11	0	-5	-17	2
Cc1ccc(CN2CCN(C(=O)c3ccncc3)CC2)cc1	24	.	27	-4	3	1
Cn1c(=O)c2c(nc(OCc3ccc4c(c3)OCO4)n2Cc2ccccc2Cl)n(C)c1=O	3	.	4	-4	51*	-14
CCOC(=O)C(C)n1cnc2c(nnn2-c2cccc(Cl)c2)c1=O (configuration not stated)	10	.	0	0	-1	0
Cc1cc(C)c(O)c(-c2cc(C(=O)Nc3c(C)n(C)n(-c4ccccc4)c3=O)[nH]n2)c1	16	-16	3	.	-45	3
COc1ccc(OC)c(/C=N/NC(=O)C(O)c2ccccc2)c1 (configuration not stated)	.	11	.	.	.	.
C/C=C(\C)C(=O)Nc1cccc(C2=NOC3(C2)C[C@@H](C(N)=O)N(C(=O)/C(C)=C/C)C3)c1 (some centres not stated)	1	.	1	.	-36	96*
Cc1nc(C(=O)NC(C)C)nn1-c1cc(Cl)cc(Cl)c1	12	.	-9	0	-40	0
COc1ccc(S(=O)(=O)N2CCN(C(=O)NC3CCCCC3)CC2)cc1OC	56*	-18	9	-4	-61	-2
CN(C)S(=O)(=O)c1cccc(NC(=O)COC(=O)c2cc3ccccc3oc2=O)c1	24	5	26	.	80*	17
CCc1cc(N2CCOCC2)cc2c1[nH]c1ccccc12	70*	.	5	0	10	5
COc1ccc(S(=O)(=O)NCC2CCCN(Cc3cccnc3)C2)cc1 (configuration not stated)	-4	.	-7	31	-29	0
O=C1ON=C(c2ccccc2)/C1=C/c1cccnc1	23	6	3	2	-11	1
NC(=O)c1ccc(N2CCC(C(N)=O)CC2)c([N+](=O)[O-])c1	0	-17	2	.	-9	-7
SMILES	Mcl1-Noxa inh	Pf gametocyte	14-3-3 Bad PPI	Mcl-1 Bim block	Mcl1-Bid inh	eIF4E-4G inh
COc1ccc(NC(=O)Nc2ccc3c(c2)C(=O)N([C@@H](C)CO)C[C@@H](C)[C@@H](CN(C)S(=O)(=O)c2cccs2)O3)cc1	.	1	.	.	.	.
CCOC(=O)N1CCC(NC(=O)c2ccc3c(c2)sc2nc(-c4cccc(OC)c4)cn23)CC1	-2	.	75*	-14	-87	2
N#C/C(=C(/O)COC(=O)c1ccc(Cl)c(S(=O)(=O)N2CCOCC2)c1)c1nc2ccccc2[nH]1	52*	-8	4	-1	-1	0
COC(=O)COc1ccc(S(=O)(=O)Nc2cc([N+](=O)[O-])ccc2C)cc1	-35	14	10	2	-1	1
Clc1cc(Cl)cc(Nc2ncn[nH]2)c1	-1	2	3	-1	-12	1
CN(Cc1ccccc1)C(=O)COC(=O)/C=C/c1ccco1	6	8	-15	-3	-24	48*
CCC(C)Sc1nnc(NS(=O)(=O)Cc2ccccc2)s1 (configuration not stated)	.	-24	.	.	.	.
CCN(c1ccc(N=Cc2c(O)n(Cc3ccc(OC)cc3)c(=O)c3ccccc23)cc1)C(C)C	59*	10	-19	.	-18	4
C=CCn1c(O)c(C2=c3ccccc3=NC2=O)s/c1=N/c1nccs1	48	.	17	0	56*	2
CCOC(=O)N1CCN(c2ccc(N3C(=O)CCCC3=O)cc2[N+](=O)[O-])CC1	-2	-32	-16	-3	-13	2
COc1ccc(Cl)cc1Nc1nc(-c2sc(NC(=O)c3ccco3)nc2C)cs1	28	.	23	2	-40	-17
O=[N+]([O-])/C(C(Cl)=C(Cl)Cl)=C(\Nc1ccc(F)cc1)n1cncn1	20	.	50	3	73*	-7
O=C(O)CSc1cc(NS(=O)(=O)c2cccc([N+](=O)[O-])c2)c2ccccc2c1O	76*	7	86*	.	16	24
NS(=O)(=O)c1ccc(NCc2c(F)cccc2Cl)cc1	17	8	4	-3	-6	-4
COC(=O)c1c(NC(=S)Nc2ccc(CC(=O)O)cc2)sc(C)c1C	72*	.	-17	-5	-81	0
CCNC(=O)c1cc(S(=O)(=O)N(C)C)c(Cl)cc1Cl	28	10	88*	2	72*	-1
O=C(Cc1cccs1)Nc1cccc(-c2nc3cc4ccccc4cc3[nH]2)c1	24	20	-4	0	-20	5
COCCCN(C(=O)c1cc2c(s1)CCC2)c1c(N)n(Cc2ccccc2)c(=O)[nH]c1=O	53*	17	-14	0	-18	5
Cc1[nH]c2ccccc2c1/C=N/Nc1ccc([N+](=O)[O-])cc1S(=O)(=O)Nc1ccc(Cl)cc1	51*	.	2	-2	-13	-10
Cc1cccc2cc3c(N)c(C#N)sc3nc12	30	.	-2	4	-8	-4
Cc1ccc(N(Cc2cc3cc(C)ccc3[nH]c2=O)C(=O)c2cccs2)cc1	-8	5	0	-4	61*	5
CCCCC[C@H](O)/C=C/[C@@H]1[C@@H](C/C=C\CCCC(=O)O)[C@@H](O)C[C@H]1O	10	.	-3	-2	-1	1
Cc1oc(-c2ccccc2)cc1C(=O)Nc1ccc(N(C)C)cc1	73*	20	3	0	6	20
COc1ccc(C(=O)N(Cc2ccccc2)Cc2cc3cc4c(cc3[nH]c2=O)OCCO4)cc1	4	-19	3	0	95*	-5
